Shiga inhibitor = A qHTS for Small Molecule Inhibitors of Shiga Toxin. 290,000 tested, 9.2% active. Vero cells, Shiga toxin protein synthesis inhibition reporter. inhibition, % at 38.7 µM. AID 2315, 2010; in the data active means inhibition mostly above about 28%, no sharp cut-off; inactive means mostly below about 43%; further: 0% is about no effect
CHX counter = Cycloheximide Counterscreen for Small Molecule Inhibitors of Shiga Toxin. cell reporter, cycloheximide protein synthesis inhibition counterscreen. max response, %. 300,000 tested, 12% active. AID 2314, 2010; in the data active means max response mostly above about 13%, no sharp cut-off; inactive means mostly below about 14%; further: read at 38.3 µM for the half of the compounds with a filed dose; 0% is about no effect
LmPK inhibitor = qHTS Assay for Inhibitors of Leishmania Mexicana Pyruvate Kinase (LmPK); Q27686; purified LmPK, Kinase-Glo ATP luminescence, 1 h; Potency, µM (top dose mostly 57.5 µM), for inactives: top-dose activity change, negative = inhibition, usual class: inhibitors; 290,000 tested, 0.37% active; AID 1721, 2009; further: potency means the concentration at half of the fitted maximal effect; on the % scale 0 is the no-effect control and ±100 the full control effect
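qHTS format; LmPK 0.1 nM; substrates PEP 0.5 mM and ADP 0.1 mM. One-hour room-temperature incubation, then coupled luciferase luminescence; 0.5 nM enzyme wells mark activation.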
FBPA Giardia inh = qHTS Assay for Inhibitors of Fructose-1,6-bisphosphate Aldolase from Giardia Lamblia; A8B2U2; purified Giardia FBPA; Potency, µM (highest dose often 59.6 µM), inactives show top-dose activity, negative = inhibition, most hits filed as inhibitors; 290,000 tested, 0.71% active; AID 2451, 2010; further: potency means the concentration at half of the fitted maximal effect; on the % scale 0 is the no-effect control and ±100 the full control effect; nearly all actives have a fitted effect of over 55% in size
Target sequence (A8B2U2 whole entry, looked up): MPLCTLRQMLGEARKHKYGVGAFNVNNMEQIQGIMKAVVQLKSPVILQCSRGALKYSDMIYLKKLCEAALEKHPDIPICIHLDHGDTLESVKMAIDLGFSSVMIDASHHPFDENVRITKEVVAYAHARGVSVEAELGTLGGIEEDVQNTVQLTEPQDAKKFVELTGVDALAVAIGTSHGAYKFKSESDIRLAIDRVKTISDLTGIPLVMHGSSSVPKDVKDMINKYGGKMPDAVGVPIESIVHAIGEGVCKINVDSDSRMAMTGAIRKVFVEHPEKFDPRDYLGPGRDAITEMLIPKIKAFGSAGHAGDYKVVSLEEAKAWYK
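40 nM FBPA preincubated 10 min at RT with compound (up to 57.5 uM final), then substrate plus GAPDH/TPI/NAD/arsenate coupling and diaphorase/resazurin added. Fluorescence read after 20 min at RT, 525/598 nm.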
NS1 function inh = qHTS Assay for Inhibitors of Influenza NS1 Protein Function; Potency, µM (highest dose often 46.1 µM), without a hit: at the top dose activity, positive = more growth; 270,000 tested, 0.4% active; AID 2326, 2010; calls by dose curve; further: potency means the concentration at half of the fitted maximal effect; actives are rising curves; nearly all actives have a fitted effect of over 50% in size
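A cell-based growth assay was used: compounds that relieve NS1-induced slow growth of budding yeast raise OD600. Assay medium was yeast nitrogen base with ammonium sulphate and -URA supplement, pH 6.0, with 2% galactose.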
The depositor's hits bear a star; ! = not confirmed by another sample; [ ] = dose if it differs, or a comment. A selection: hits, their analogues and other compounds. The true share with any hit is near 14%. Unless noted, the call rests on the fitted dose curve; in most records, active means well fitted curve in the direction sought with a large enough effect; inconclusive means small, poorly fitted or top-dose-only effect, or another doubt; inactive means no such curve, though single readings can be large; an effect the other way counts as inactive or inconclusive.

How did NC(=O)CNC(=O)c1ccc(Cl)cc1 do in these assays?
Shiga inhibitor: -6.9; CHX counter: -2.7; LmPK inhibitor: 3.0%; FBPA Giardia inh: 3.6%; NS1 function inh: 2.4%

How did Cc1ccc(S(=O)(=O)N2CCCC(C(=O)Nc3ccc(NC(=O)c4ccccn4)cc3)C2)cc1 (stereo not given) do in these assays?
Shiga inhibitor: 19.9; CHX counter: 9.1*; LmPK inhibitor: 0.3%; FBPA Giardia inh: -1.4%; NS1 function inh: 1.0%

How did Cc1ccc(-c2cc(=O)c3cc(C)ccc3[nH]2)cc1 do in these assays?
Shiga inhibitor: 59.4*!; CHX counter: 43.0*!; LmPK inhibitor: -5.4%; FBPA Giardia inh: 0.1%[89.2 µM]; NS1 function inh: 5.8%

Results for O=C(O)CC1(CC(=O)NCc2csc(-c3cccs3)n2)CCCCC1 ?
Shiga inhibitor: 9.5; CHX counter: -0.7; LmPK inhibitor: -4.2%; FBPA Giardia inh: 9.9%; NS1 function inh: 1.0%

What do the screens show for `COc1ccc(C)cc1NC(=O)c1cc2ccccc2cc1OCC(=O)NCc1ccco1`?
Shiga inhibitor: 7.5; CHX counter: 29.7*; LmPK inhibitor: 10.2%; FBPA Giardia inh: -3.1%; NS1 function inh: inconclusive

How did Cc1ccc(NC(=O)C2(S(=O)(=O)c3ccc(Cl)cc3)CC2)c(Br)c1 do in these assays?
Shiga inhibitor: 5.7; CHX counter: -2.2; LmPK inhibitor: 1.7%; FBPA Giardia inh: -1.9%; NS1 function inh: 6.0%

How did Cc1ccccc1OCCCn1c(CCNC(=O)C2CCCCC2)nc2ccccc21 do in these assays?
Shiga inhibitor: 29.4; CHX counter: 7.2

What do the screens show for `Cc1ccc(NC(=S)NC(=O)C2CC2)cc1Cl`?
Shiga inhibitor: 52.9*; CHX counter: 28.1*; LmPK inhibitor: 0.9%; NS1 function inh: -22.2%

How did O=C1/C(=C/c2ccncc2)CCc2ccccc21 do in these assays?
Shiga inhibitor: 55.6*; CHX counter: 34.3*; LmPK inhibitor: 12.6µM*; FBPA Giardia inh: -0.5%; NS1 function inh: -7.9%

Results for CCOc1ccc(CNc2ccc3c(c2)nc(C)n3C)cc1 ?
Shiga inhibitor: active; CHX counter: 25.3*; LmPK inhibitor: 1.0%; FBPA Giardia inh: -18.0%; NS1 function inh: -13.6%

How did COc1cccc(C(=O)Nc2ccc3[nH]c(=O)[nH]c3c2)c1OC do in these assays?
Shiga inhibitor: 54.2*; CHX counter: 8.4; LmPK inhibitor: 2.5%; FBPA Giardia inh: -19.2%; NS1 function inh: 4.5%

How did Cc1cc(C(=O)Cn2nc(C(=O)O)c3ccccc3c2=O)c(C)n1-c1ccccc1 do in these assays?
Shiga inhibitor: 95.4*; CHX counter: 58.6*; LmPK inhibitor: 1.1%; FBPA Giardia inh: 2.5%; NS1 function inh: 16.3%

How did COc1ccc(C(=O)Oc2c(OC)cc(C(=S)N3CCOCC3)cc2OC)cc1OC do in these assays?
CHX counter: -2.3; LmPK inhibitor: 9.3%; FBPA Giardia inh: -3.0%; NS1 function inh: -3.0%

Results for COc1ccc2oc(=O)c(-c3nc(C)cs3)cc2c1 ?
Shiga inhibitor: 44.6*; CHX counter: 31.8*; LmPK inhibitor: inconclusive; FBPA Giardia inh: -1.3%; NS1 function inh: 9.2%

What do the screens show for `COCC(=O)n1nc(-c2ccccc2)nc1NCc1cccs1`?
Shiga inhibitor: 62.6*; CHX counter: 33.2*; LmPK inhibitor: 2.3%; FBPA Giardia inh: 2.0%; NS1 function inh: 0.2%

Results for COC(=O)c1cnc(SCc2ccc(C)cc2)n1C ?
Shiga inhibitor: 44.1; CHX counter: 31.6*; LmPK inhibitor: 1.9%; FBPA Giardia inh: -4.4%; NS1 function inh: -3.9%

How did COc1ccc(CCNCC(O)COc2c(C)cccc2C)cc1OC (stereo not given) do in these assays?
Shiga inhibitor: -8.0; CHX counter: -6.3; LmPK inhibitor: -0.3%; FBPA Giardia inh: inconclusive; NS1 function inh: -0.3%

How did COc1cc(CN2CCNC(=O)C2CC(=O)NCCCC2CCCC2)cc(OC)c1 (stereo not given) do in these assays?
Shiga inhibitor: -4.2; CHX counter: -1.5; LmPK inhibitor: -0.7%; NS1 function inh: 7.0%

How did c1ccn2cc(CSC3=NCCS3)nc2c1 do in these assays?
Shiga inhibitor: 121.1*; CHX counter: 28.7*; LmPK inhibitor: 0.3%; FBPA Giardia inh: -9.8%; NS1 function inh: 7.5%

How did CSc1ccc(C(C(C(=O)c2cccs2)N2CCOCC2)N2CCOCC2)cc1 (stereo not given) do in these assays?
Shiga inhibitor: -3.0; CHX counter: -1.1; LmPK inhibitor: 3.8%; FBPA Giardia inh: -0.8%; NS1 function inh: -17.5%

How did COC(=O)c1sccc1S(=O)(=O)Nc1ccc(C)cc1 do in these assays?
Shiga inhibitor: 1.6; CHX counter: 16.0*; LmPK inhibitor: -1.6%; FBPA Giardia inh: -25.0%; NS1 function inh: -6.7%

Results for COc1ccccc1C1/C(=C(\O)c2ccc3c(c2)OCCO3)C(=O)C(=O)N1Cc1cccnc1 (stereo not given) ?
Shiga inhibitor: -2.8; CHX counter: 12.6; LmPK inhibitor: 3.6%; FBPA Giardia inh: 16.5%; NS1 function inh: 8.5%

How did CCOC(=O)CC(=O)COc1nc2cc3c(nc2o1)CCCC3 do in these assays?
Shiga inhibitor: 90.6*; CHX counter: 26.8*; LmPK inhibitor: -26.2%; FBPA Giardia inh: 10.4%; NS1 function inh: 21.3%

What do the screens show for `Cc1ccc2nc(N3C(=O)C(O)=C(C(=O)c4cc5ccccc5o4)C3c3cccs3)sc2c1` (stereo not given)?
Shiga inhibitor: 98.2*; CHX counter: 62.1*; LmPK inhibitor: -7.6%; FBPA Giardia inh: -29.8%; NS1 function inh: 0.0%

How did CC1CCc2c(C(=O)Nc3cccc(-c4nn[nH]n4)c3)csc2C1 (stereo not given) do in these assays?
Shiga inhibitor: 40.2; CHX counter: 18.7; LmPK inhibitor: -1.2%; FBPA Giardia inh: -12.7%; NS1 function inh: -5.0%

How did CCOc1nc(C)ccc1-c1noc(-c2ccco2)n1 do in these assays?
Shiga inhibitor: 41.6; CHX counter: 32.0*; LmPK inhibitor: 0.2%; FBPA Giardia inh: -2.7%; NS1 function inh: -25.3%

Results for COc1ccccc1Nc1nc(-c2cccnc2)cs1 ?
Shiga inhibitor: 36.1*; CHX counter: 34.3*; LmPK inhibitor: -14.6%; FBPA Giardia inh: 1.3%; NS1 function inh: -53.6%

What do the screens show for `COc1ccc(-c2cc(-c3ccc(Cl)cc3)n[nH]2)c(O)c1`?
Shiga inhibitor: 92.5*; CHX counter: 37.0*; LmPK inhibitor: 3.3%; FBPA Giardia inh: 0.2%; NS1 function inh: -6.6%

What do the screens show for `CCOC(=O)N1CCN(S(=O)(=O)c2ccc(C(=O)N(CCN(CC)CC)c3nc4ccc(C)cc4s3)cc2)CC1`?
Shiga inhibitor: 19.2; CHX counter: 22.5*; LmPK inhibitor: 1.0%; FBPA Giardia inh: -24.9%; NS1 function inh: -13.8%

What do the screens show for `Cn1c(Cc2ccccc2)nnc1SCC(=O)Nc1ccc(N2CCOCC2)cc1`?
Shiga inhibitor: -0.5; CHX counter: 9.9; LmPK inhibitor: -2.6%; FBPA Giardia inh: 5.7%; NS1 function inh: 2.9%

Assay outcomes (PubChem BioAssay)
